Screen size: about 360,000 compounds; about 25,000 (6.9%) were called active. Another 9% or so got no clear call; they are omitted. The call rests on the fitted dose curve; in most records, active means well fitted inhibition curve with a large enough effect; inconclusive means small, poorly fitted or top-dose-only effect; inactive means flat fitted curve, though single readings scatter. This excerpt belongs to a sample that is enriched for actives.
Molecular target: Luciferin 4-monooxygenase (Photinus pyralis) (UniProt P08659)
Experiment: qHTS profiling assay for firefly luciferase inhibitor/activator using purifed enzyme and Km concentrations of substrates (counterscreen for miR-21 project); further: nearly all actives have a fitted effect of over 55% in size;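 on activity change, negative = inhibition: plate controls were vehicle for no effect and reference inhibitor for full effect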
Details: purified FLuc, luminescence inhibition; series mostly up to 57.5 µM; activity change, negative = inhibition: at the top concentration
Procedure, shortened: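 Purified P. pyralis luciferase (10nM final) with 10uM D-luciferin and 10uM ATP (Km levels) in 50mM Tris acetate pH 7.5, 10mM Mg acetate, 0.01% Tween-20, 0.05% BSA; qHTS 6-point titration, ~60 µM downward; luminescence read.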
Potency means the concentration at half of the fitted maximal effect.

Chain of Luciferin 4-monooxygenase (Photinus pyralis) (P08659 whole entry, looked up): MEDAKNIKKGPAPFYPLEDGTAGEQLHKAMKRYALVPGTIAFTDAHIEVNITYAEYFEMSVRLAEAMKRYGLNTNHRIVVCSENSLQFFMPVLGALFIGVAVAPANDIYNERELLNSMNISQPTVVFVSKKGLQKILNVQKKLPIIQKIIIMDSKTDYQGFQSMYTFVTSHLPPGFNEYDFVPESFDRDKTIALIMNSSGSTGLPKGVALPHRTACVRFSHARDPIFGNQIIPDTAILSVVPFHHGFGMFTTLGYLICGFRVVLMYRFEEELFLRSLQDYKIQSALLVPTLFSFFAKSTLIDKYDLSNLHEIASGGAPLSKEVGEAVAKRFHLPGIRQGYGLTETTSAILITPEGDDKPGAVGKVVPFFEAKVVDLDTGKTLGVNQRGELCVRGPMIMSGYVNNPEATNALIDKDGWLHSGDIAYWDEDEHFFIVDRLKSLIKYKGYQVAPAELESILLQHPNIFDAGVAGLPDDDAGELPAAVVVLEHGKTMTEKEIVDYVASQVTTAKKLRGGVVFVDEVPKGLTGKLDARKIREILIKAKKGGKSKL

Row | Compound | activity change, negative = inhibition | Potency
1 | O=C(Nc1cc(C(F)(F)F)ccc1Cl)c1cc2nc(-c3ccc4c(c3)OCO4)cc(C(F)(F)F)n2n1 | 4.73% (inactive) | –
2 | Cc1nnsc1C(=O)N/N=C/c1cccc(C(F)(F)F)c1 | -2.3% (inactive) | –
3 | COc1ccc(Nc2ncnc3sc(-c4ccccc4)cc23)c(OC)c1 | – | 19 µM (active)
4 | CCc1cc2c(cc(C(=O)OC)n2Cc2nc(-c3ccc(C)cc3)oc2C)s1 | 4.94% (inactive) | –
5 | COc1ccc(-c2cc(C(=O)Nc3sc4c(c3C(N)=O)CCCC4)no2)cc1 | -17.3% (inactive) | –
6 | O=c1oc2ccc(C#CC3(O)CCCCC3)cc2cc1-n1cc(-c2ccsc2)nn1 | -1.06% (inactive) | –
7 | Cc1cccc(C(=O)Nc2ccc(-c3nc4ccccc4s3)c(C)c2)c1 | – | 2.69 µM (active)
8 | COc1ccc(NC(=O)NCc2ccc3c(c2)OCO3)c(OC)c1 | 6.28% (inactive) | –
9 | O=C(Nc1ccc(C(=O)N2CCCCC2)cc1)c1cccc([N+](=O)[O-])c1 | -9.29% (inactive) | –
10 | CCOC(=O)c1cnc(SCc2nc(N)nc(Nc3ccc(OC)cc3)n2)nc1N | – | 19 µM (active)
11 | COc1ccc(-c2nnc(SCC(=O)Nc3ccc(C(C)C)cc3)nc2-c2ccc(OC)c(OC)c2)cc1OC | 4.68% (inactive) | –
12 | CC(C)CC(NS(=O)(=O)c1ccc2c(c1)oc(=O)n2C)C(=O)NCc1ccccc1Cl (stereo unspecified) | -5.21% (inactive) | –
13 | Cc1ccc(CCNC(=O)c2ccc3c(c2)nc2n3CCC(C)C2)cc1 (stereo unspecified) | -11.4% (inactive) | –
14 | Cc1nc2cc(NC(=O)Nc3cccc(F)c3)ccc2n1C | – | 0.757 µM (active)
15 | CC(=O)N1CCc2cc(S(=O)(=O)NC(Cc3ccccc3)C(=O)NCc3ccc(C)cc3)ccc21 (stereo unspecified) | -11.7% (inactive) | –
16 | COc1ccc(CNC(=O)c2ccc3c(c2)nc2n3CCOC2)c(OC)c1 | -9.19% (inactive) | –
17 | CCc1nc2ccc(C(=O)N3CCN(c4cc(Cl)ccc4C)CC3)cc2nc1CC | -1.21% (inactive) | –
18 | O=C(COC(=O)C1(c2ccc(F)cc2)CCCC1)N1CCNC1=O | 2.21% (inactive) | –
19 | CC(=O)N1c2ccc(S(=O)(=O)N3CCCCCC3)cc2CC1C(=O)NCc1ccccc1C (stereo unspecified) | -6.6% (inactive) | –
20 | CC(C)(C)c1nc2ccccc2c(=O)n1N1C(=O)c2ccccc2C1=O | 3.69% (inactive) | –
21 | COc1cc(Cl)ccc1OCc1cc(C(=O)N2CC[C@@H]3CCCC[C@H]3C2)no1 | – | 23.9 µM (active)
22 | O=C(O)COc1ccc(-c2nccc(-c3cccs3)n2)cc1 | – | 1.51 µM (active)
23 | Cn1c(=NC(=O)c2cnccn2)sc2ccccc21 | – | 4.78 µM (active)
24 | Cc1ccc(Cn2c(=O)n(-c3ccc(C)cc3)c(=O)c3c2c2cc(C)ccc2n3C)cc1 | 0.879% (inactive) | –
25 | CCOc1ccccc1N(C)C(=O)c1cc2c(s1)-c1ccccc1OC2 | -17.2% (inactive) | –
26 | CCc1cc2c(cc3c(=O)n(CC(=O)N4CCN(c5cc(Cl)ccc5C)CC4)ncn32)s1 | -1.68% (inactive) | –

Row | Compound | activity change, negative = inhibition | Potency
27 | CC(NC(=O)CN(C)S(=O)(=O)c1ccc(F)cc1)C1CC2CCC1C2 (stereo unspecified) | 6.14% (inactive) | –
28 | CCOc1ccc(OCC(=O)OC(C)C(=O)NC2CCCCC2C)cc1 (stereo unspecified) | -0.597% (inactive) | –
29 | Cc1ccc(NC(=O)Cn2c(=O)n(-c3ccccc3)c(=O)c3c4c(sc32)CCCC4)cc1 | 2.01% (inactive) | –
30 | COc1ccc(N=C(C)c2sc3ccccc3c2O)cc1 | – | 0.601 µM (active)
31 | COc1ccccc1NC(=O)c1sc2nc(C)c(C(=O)Nc3ccc(Cl)cc3)c(-c3ccc(Br)cc3)c2c1N | -1.17% (inactive) | –
32 | Cc1nc2ccccn2c(=O)c1NC(=O)c1cccs1 | -0.785% (inactive) | –
33 | Cc1ccc2c(c1)-c1c(cnn1CC(=O)Nc1ccccc1C#N)CO2 | -1.26% (inactive) | –
34 | CCCCN(CC)C(=S)Nc1ccc2nc3n(c(=O)c2c1)CCCCC3 | 3.88% (inactive) | –
35 | CCn1cc2nc(SCc3ccccc3Cl)n(CCc3ccccc3)c(=O)c2n1 | -10.6% (inactive) | –
36 | Cc1ccc(N2C(=O)CC(NCc3ccc4c(c3)OCO4)C2=O)cc1Cl (stereo unspecified) | -13.1% (inactive) | –
37 | CN(CC(=O)Nc1ccc(N2CCOCC2)cc1)CC(=O)Nc1ccccc1[N+](=O)[O-] | 3.24% (inactive) | –
38 | COC(=O)c1ccc(CNC(=O)c2ccc3oc(C(C)C)nc3c2)cc1 | – | 13.5 µM (active)
39 | COCCNC(=S)c1ccc(OC)cc1 | -8.55% (inactive) | –
40 | Cn1c(=O)c2sccc2n2c(CCC(=O)NCc3ccccc3Cl)nnc12 | -5.43% (inactive) | –
41 | O=C(Cc1c(F)cccc1Cl)Nc1ccc(-n2cnnn2)cc1 | 2.75% (inactive) | –
42 | CCOC(=O)C1CCCN(CCSc2ccc(C)cc2)C1 (stereo unspecified) | 0.266% (inactive) | –
43 | Cc1cc(C)nc(NS(=O)(=O)c2ccc(NC(=O)c3cc(=O)c4ccc(C)c(C)c4o3)cc2)n1 | -19.3% (inactive) | –
44 | COc1ccc(CNC(=O)C2=Cc3cccc(OC)c3OC2)cc1OC | 0.464% (inactive) | –
45 | CCC[C@H]1CCCC/C=C\CCCC(=O)OCCN1C(=O)OC(C)(C)C | 1.02% (inactive) | –
46 | Cc1ccc(-c2nn(CCC(=O)Nc3ccc(Cl)c(Cl)c3)c(=O)c3ccccc23)cc1 | -11.4% (inactive) | –
47 | CCOC(=O)c1nc(-c2ccc3c(c2)OCO3)[nH]c1C | – | 15.1 µM (active)
48 | O=C(Nc1ccc(S(=O)(=O)N2CCCCC2)cc1)C1CCN(C(=O)c2ccc(F)cc2)CC1 | -0.175% (inactive) | –
49 | CC(=O)C1=C(C)NC(=O)NC1c1ccc2c(c1)OCO2 (stereo unspecified) | 4.8% (inactive) | –
50 | CCc1nn(CC(=O)NCC(C)c2ccccc2)c(=O)c2cc3occc3n12 (stereo unspecified) | -4.47% (inactive) | –
51 | COC(=O)c1cc(NC(=O)CCc2c(C)nc3c4c(C)cc(C)nc4nn3c2C)cc(C(=O)OC)c1 | -4.62% (inactive) | –
52 | O=S(=O)(c1cccs1)N1CCc2ccccc2C1 | 2.65% (inactive) | –

Row | Compound | activity change, negative = inhibition | Potency
53 | CSc1nc(-c2ccccc2Cl)nc2c1Cc1c(CO)cnc(C)c1O2 | -4.31% (inactive) | –
54 | Cc1nnc(SCc2cc(=O)c3cc(F)ccc3[nH]2)n1C | -1.2% (inactive) | –
55 | CCCCN(CC)CCCNC(=O)c1nn(C)c2c1CSc1ccccc1-2 | -2.58% (inactive) | –
56 | Cc1ccc(OCC(=O)OCc2cc(=O)n3nc(C4CC4)sc3n2)cc1 | -5.96% (inactive) | –
57 | O=C(/C=C/c1ccc(Cl)c([N+](=O)[O-])c1)c1cccnc1 | 6.73% (inactive) | –
58 | O=C(CCc1nc2sc3c(c2c(=O)[nH]1)CCCC3)NCC(=O)Nc1ccccc1Br | -1.92% (inactive) | –
59 | Brc1ccccc1C1Nc2cccc3cccc(c23)N1 | -1.29% (inactive) | –
60 | Cc1cc[n+](-c2[nH]c(=O)sc2/C=N/NC(=O)c2ccccc2[O-])cc1C | 0.934% (inactive) | –
61 | CCC(Sc1nnc(-c2ccc(OC)cc2)c(-c2ccc(OC)cc2)n1)C(=O)NC1CCCCC1 (stereo unspecified) | -1.88% (inactive) | –
62 | Cc1ccc(NC(=O)CCC(=O)c2ccc(Br)cc2)cc1 | -2.06% (inactive) | –
63 | CCCc1nc2c(c(=O)c3ccccc3n2C)c(=O)n1-c1cc(C)cc(C)c1 | – | 15.1 µM (active)
64 | COC(=O)c1ccc(NC(=O)c2cc(S(=O)(=O)N3CCC(C)CC3)cn2C)cc1 | 0.945% (inactive) | –
65 | COc1ccccc1C(=O)NC(CCSC)C(=O)N1CCN(C/C=C/c2ccccc2)CC1 (stereo unspecified) | 11.5% (inactive) | –
66 | O=C(Nc1ccccc1-c1nc2ccccc2[nH]c1=O)c1cccs1 | -3.19% (inactive) | –
67 | COc1ccc(C(CC(=O)Nc2ccc(C)cc2)NC(=O)C(F)(F)F)cc1 (stereo unspecified) | -2.17% (inactive) | –
68 | Cc1nc2ccc(C(=O)N3CCN(c4ccccc4)CC3)cc2s1 | 0.986% (inactive) | –
69 | CCOc1ccc(C(=O)Nc2cccc(-c3ccc4nncn4n3)c2)cc1 | – | 8.49 µM (active)
70 | COc1ccc(C(=O)NNC(=S)NC(=O)c2ccccc2)cc1 | -0.103% (inactive) | –
71 | Cc1nnc(SCC(=O)NCCOc2ccc(Cl)cc2)n1-c1ccccc1 | -2.21% (inactive) | –
72 | Cc1cc(=O)[nH]c(N/N=C/c2c(C)nn(-c3ccccc3Cl)c2Cl)n1 | – | 21.3 µM (active)
73 | Cc1ccc(S(=O)(=O)N2CCc3cc(C(=O)Nc4ccc(Cl)cc4C)ccc32)cc1 | -0.133% (inactive) | –
74 | Cc1ccnc(NC(=O)c2ccoc2C)c1 | – | 16.9 µM (active)
75 | O=C(COc1cc(Cl)c(Cl)cc1Cl)NCCc1ccccn1 | -2.83% (inactive) | –
76 | COc1ccc2oc(=O)c(-c3cn4c(n3)sc3cc(OC)ccc34)cc2c1 | -17.1% (inactive) | –
77 | CC(C)(C)C1CCc2c(sc3nc(SCC(N)=O)nc(N)c23)C1 (stereo unspecified) | – | 4.78 µM (active)
78 | CC(=O)N1CCN(C(=O)c2cc(-c3ccc(C)o3)nc3ccccc23)CC1 | – | 4.78 µM (active)

Row | Compound | activity change, negative = inhibition | Potency
79 | CCOc1ccc(CNC(=O)C2CCN(c3nnc(-n4cccc4CNc4ccc(C)cc4)s3)CC2)cc1OC | 0.851% (inactive) | –
80 | Cc1ccc(NC(=O)CN2c3ccccc3S(=O)(=O)c3ccccc32)cc1F | -14.8% (inactive) | –
81 | O=C(CC(=O)N/N=C\c1ccc(F)cc1)NCCc1ccccc1 | -1.3% (inactive) | –
82 | N#Cc1ccc(C2N=C(c3ccccc3)NO2)cc1 (stereo unspecified) | – | 10.7 µM (active)
83 | O=C(O)CCCCCNc1ncnc2ccc(Br)cc12 | 0.793% (inactive) | –
84 | O=C(Cn1cc(C(=O)c2cccs2)c2ccccc21)NCc1cccs1 | – | 19 µM (active)
85 | CNC(=O)C1CC(=O)N(c2ccc(OCC(=O)Nc3ccccc3C)cc2)C1 (stereo unspecified) | -3.6% (inactive) | –
86 | Nc1cccc(S(=O)(=O)Nc2ccc(SC(F)F)cc2)c1 | -2.66% (inactive) | –
87 | CCn1c(=O)c2cc(C(=O)NCCc3ccc(Cl)cc3)sc2c2ccccc21 | -6.83% (inactive) | –
88 | Cc1cc(/C=C2/C(=N)N3C(=NC2=O)SN=C3S(C)(=O)=O)c(C)n1-c1ccccc1 | – | 0.536 µM (active)
89 | Cc1nnc2n1N=C(c1ccccc1)CS2 | -2% (inactive) | –
90 | CCOc1ccccc1NC(=O)Cn1c(=O)n(Cc2ccccc2)c(=O)c2c(C)c(C(=O)N(C)C)sc21 | 2.47% (inactive) | –
91 | C=CCn1cc(Cl)cc(C(=O)Nc2ccccc2)c1=O | – | 16.9 µM (active)
92 | Cc1cc(SCc2c(F)cccc2Cl)nc(=O)[nH]1 | 1.07% (inactive) | –
93 | CCC1CCC2(CC1)NC(=O)N(CC(=O)Nc1ccc(OC)cc1)C2=O (stereo unspecified) | 0.329% (inactive) | –
94 | CC(C)c1nc2oc3c(N4CCN(C)CC4)ncnc3c2c2c1CCC2 | 2.2% (inactive) | –
95 | CC(=O)c1c(C)[nH]c(C(=O)OCC(=O)Nc2c(C)n(C)n(-c3ccccc3)c2=O)c1C | -0.915% (inactive) | –
96 | CN1C(=O)c2[nH]nc(-c3ccc(F)cc3)c2C1c1ccccn1 (stereo unspecified) | -3.01% (inactive) | –
97 | COc1ccc(N2CCN(C(=O)c3ccccc3NC(=O)C3=C(C)OCCS3)CC2)cc1 | 1.81% (inactive) | –
98 | CC1=Nc2cc(C(=O)N3CCC(C)CC3)ccc2Sc2ccc(Cl)cc21 | 2.21% (inactive) | –
99 | COc1ccc(C(=O)CCC(=O)Nc2ccc(Cl)cc2)cc1 | 2.82% (inactive) | –
100 | CNC(=O)c1nnc(Cc2ccc(Cl)cc2)o1 | 3.86% (inactive) | –
101 | COc1cccc(C(=O)OCc2cc(=O)oc3c(C)c(C)ccc23)c1OC | – | 16.9 µM (active)

— PubChem BioAssay AID588342 (National Center for Advancing Translational Sciences (NCATS), 2011)
